Drawing on ChEMBL document CHEMBL4513216, “Probing the Open Global Health Chemical Diversity Library for Multistage-Active Starting Points for Next-Generation Antimalarials” (ACS Infect Dis, 2020), this text covers INHIBITION for 67 compounds.

About 8,600 (12%) of roughly 69,000 compounds showed an effect of 50% or more. This is one part of a sample in which strong results are shown more often than they occur.

This assay deals with Plasmodium berghei. Nature of the assay: Screen against P. berghei liver stage (PbLuc), transformed with Luciferase, at 10uM. It counts as functional, HepG2. To be noted: tested at 10 uM.
In the case of `Cc1ncccc1C(=O)NCC(C)Oc1ccc(F)cc1` (configuration not stated), the INHIBITION came out at 10.1%.
For `CCCNC(=O)NCc1ccccc1NS(=O)(=O)c1ccccc1` the value was -24.7%.
For `COCCNC(=O)c1cc(C(C)C)nc(N2CCCC2)n1` the value was 16.8%.
For the compound `O=C(Cn1nc2c(cc1=O)CCCC2)NC(Cc1ccccc1)C(=O)O` (configuration not stated), the INHIBITION turned out to be -30.4%.
For `CCCn1nnc(NCc2cc(Br)cc(Br)c2OC)n1` the value was -24%; for `Cc1cnn(CC2CN(CC(=O)Nc3cccnc3)CCO2)c1` (configuration not stated), 67.5%; for `CCC1=N[C@@]2(CC[C@@H]3CN(C(=O)NCc4cccc(F)c4)C[C@@H]32)C(=O)N1`, 39.2%.
For `Cc1cc(NC(=O)NCC(c2ccc(C)o2)N2CCOCC2)n(C)n1` (configuration not stated) the value was 45.7%.
For `O=C([C@H]1C[C@H]2OCC[C@H]2N(CCc2ccccc2)C1)N1CCCO1` the value was 43.9%; for `c1ccc(OC2C[C@@H]3CN(Cc4cnccn4)C[C@@H]3C2)cc1` (some centres not stated), -15.3%.
In the case of `CN(Cc1ccsc1)C(=O)COC(=O)c1cc(Cl)c[nH]1`, the INHIBITION stood at 14.8%.
For `CC(C)n1cc(C(=O)N2CCC(n3cc(C(C)(C)C)nn3)CC2)cn1` the value was 29.8%; for `CNc1ccnc(N(C)Cc2cc(-c3cccs3)n[nH]2)n1`, 88.4%.
For `CCN(CC)C(=O)[C@@H]1C[C@H](N)CN1c1noc(-c2ccccc2)n1` the value was 9.04%.
As for `CC(C)c1nnc2n1CCN(C(=O)c1ccnc(-n3ccnc3)c1)C2`, the INHIBITION was 31.2%.
For `COC(=O)Cn1c(=O)[nH]c2cn(-c3ccc(Cl)cc3)c(=O)n21` the value was 0.547%; for `CS(=O)(=O)N1CC2(CCN(CC3CCCCC3)CC2)Cc2ccccc21`, 46.6%.
Consider `Cc1ccccc1C(CNC(=O)CSc1nnc(N)s1)N(C)C` (configuration not stated), for which the INHIBITION is 54.7%.
For `COc1ccc(CN2CCC3(CC2)CCN(c2cnn(C)c2)C3=O)cc1` the value was 43.9%.
For `COCC(=O)N1CC[C@@H]2O[C@H](COCc3ccncc3)CC[C@@H]21` the value was 33.5%.
With `CCc1nc(C)sc1CN1CC[C@@](O)(C2CCOCC2)[C@H](C)C1`, the INHIBITION is -10.9%.
For `CC(=O)N(CCc1nc(-c2cc(C(N)=O)oc2C)cs1)C(C)C` the value was 74%; for `O=C(NCC1CCCN1Cc1ccccc1)NCC1(O)CCC1` (configuration not stated), 53.8%; for `Cn1ncc2c(NCCCOc3cccnc3)nc(C3CCCC3)nc21`, 44.8%.
For `Cn1cc(N2CC3(CCN(CC4CC4)C3)CC2=O)cn1` (configuration not stated) the value was 15.3%; for `O=C(NC1CCCC1)C1(Cc2cc(C3CCOC3)no2)CCNCC1` (configuration not stated), 26.7%.
In the case of `CC(C)N1CCC2(CC1)C(=O)N(CCN(C)C)c1ccccc12`, the INHIBITION stood at 49.4%.
For `O=C(COCc1ccccc1)NCc1ccc(O)c(F)c1` the value was -7.93%; for `CC(=O)Nc1nc(C2CCCN(C(=O)CN(C)C)C2)cs1` (configuration not stated), 8.72%; for `Cc1ccc(C(=O)N2C[C@@H]3CCCO[C@@H]3[C@H](N3CCOCC3)C2)cn1`, 52.6%.
For `CCCn1c(C)c(CC(=O)NCCOC)c2c1CC(C)(C)CC2=O` the value was -3.72%.
For `Cc1nc(NC(=O)NC(CS(C)(=O)=O)c2ccccc2)sc1C` (configuration not stated) the value was 35.1%.
`O=C(CO[C@@H]1CC[C@H]2[C@H]1OCCN2CC1CCOCC1)N1CCCC1`: the INHIBITION is reported as 11.9%.
Turning to `Cc1ncsc1CNc1cc(N2CCCC2CO)ncn1` (configuration not stated), the INHIBITION is given as 27.4%.
For `CC(C)C(NC(=O)C1CC1)c1cc(O)nc(-c2cccnc2)n1` (configuration not stated) the value was 3.4%.
On to `O=C(NCc1cccnc1N1CCCCC1)c1ccc2[nH]nnc2c1`, for which the INHIBITION is given as 17.5%.
In the case of `O=C(NCC1CCCN1CCc1ccccc1)NCC1(O)CCC1` (configuration not stated), the INHIBITION is 19.2%.
For the compound `CC(C)(O)CN1CCN(C(=O)c2cccc(CC#N)c2)CC1`, the INHIBITION is listed as -9.76%.
In the case of `CCOCCn1c(=O)[nH]c2cc(C(=O)N(C)Cc3cnn(C)c3)ccc21`, the INHIBITION is on record as 24.065%.
On to `Cc1ccc2c(n1)N(Cc1csc(C)n1)CCN(C1CCOC1)C2` (configuration not stated), for which the INHIBITION is 28.2%.
For `Cc1ccc2c(c1)CN(C(=O)C1CCCCC1)C(CN(C)C)CO2` (configuration not stated) the value was 60.3%.
For `CC(=O)N1N=C(c2cccs2)OC1C(=O)NCc1ccc(C)o1` (configuration not stated) the value was 53%.
For `CC(C)N(C(=O)CCc1cccc(F)c1)C1CCOCC1` the value was -6.34%.
As for `CCN1N=C(C(=O)N2CCCC(c3noc(C)n3)C2)CCC1=O` (configuration not stated), the INHIBITION was determined as 34.1%.
For `Cc1cc(C(=O)NC2CCc3c(ccc(=O)n3CC3CC3)C2)no1` (configuration not stated) the value was 36.5%.
With `CN(CCOc1ccc(C#N)cc1)CC1CC1`, the INHIBITION is on record as -24.7%.
For `Cn1cc(C(=O)CC2CCCN2C(=O)c2coc3ccccc23)cn1` (configuration not stated) the value was 3.15%; for `CCn1cc(NC(=O)NCC(O)COc2ccccc2)cn1` (configuration not stated), 60.5%.
For `CS(=O)(=O)NCc1cnc2n1CCN(Cc1ccoc1)CC2` the value was 33%; for `CN(C)C(=O)CN1CCCC1c1nc(N)ncc1-c1ccc(F)cc1` (configuration not stated), 34%.
With `COCCNC(=O)[C@H]1C[C@@H]2CCN(c3ccccc3)C[C@H]2O1`, the INHIBITION was found to be 10.5%.
For `Cc1nc(O)ccc1C(=O)NCc1ncccc1F` the value was 12.6%.
For `Cc1ccc(CN(CCCn2ccnc2)Cc2c[nH]cn2)s1` the value was 41.5%; for `CCN(C(C)=O)c1nc(CN2CCCC2Cn2cncn2)cs1` (configuration not stated), -6.44%.
For `CN(Cc1ccccc1)CC(C)(C)NC(=O)c1cnccn1` the value was 64.5%; for `COCCN1C(=O)CCC12CCCN(Cc1nccs1)CC2` (configuration not stated), 48.6%.
As for `Cc1cc(C)c(CN2CCCC23Cc2ccccc2CNC3=O)c(C)c1` (configuration not stated), the INHIBITION worked out at 68.9%.
For `Cc1nnc(SCC(=O)c2cc3c(cc2Cl)NC(=O)C3)s1` the value was 48.7%.
For `COc1c(C)cnc(CN2CCCC(c3noc(C4CC4)n3)C2)c1C` (configuration not stated) the value was 17.1%; for `CN(C)Cc1cnc2n1CCN(C(=O)Cc1ccsc1)CC2`, 11.3%; for `CC(=O)N1CCc2c(nc(-c3cccnc3)nc2N(C)CC(O)CO)C1` (configuration not stated), -31.4%.
For `CCc1ccc(CN(C/C=C/c2ccccc2)CCOC)nc1` the value was 52.9%.
Turning to `Cc1cc(CN2CCN(C(C)C)C(CCO)C2)[nH]n1` (configuration not stated), the INHIBITION is given as 15.5%.
As to `CCCc1nc(C)c(C(=O)NCCNc2ncccc2C#N)s1`, the INHIBITION is reported as -24.2%.
On to `Cn1ncc2c(N[C@@H]3C[C@H]4CC[C@@H]3C4)nc(-c3ccncc3)nc21`, for which the INHIBITION turned out to be 35.1%.
For `Cc1n[nH]cc1CNCC(O)c1ccc(F)c(F)c1` (configuration not stated) the value was 1.24%; for `Cc1nnsc1C(=O)NCc1cccnc1N1CCCC(O)C1` (configuration not stated), 66.3%.
